# High-throughput results from PubChem BioAssay.
# Most compounds without a hit are left out; they make up all but 19% or so of the library.
# TDP1 cell noCPT: qHTS for Inhibitors of human tyrosyl-DNA phosphodiesterase 1 (TDP1): qHTS in cells in absence of CPT; Potency, µM (top dose mostly 46.2 µM), without a hit: at the highest dose activity change, negative = growth inhibition, most hits filed as inhibitors; actives 15% (n = 420,000); DT40 Tdp1-/- hTDP1 cells, no CPT, ATP luminescence, 48 h; further: nearly all actives have a fitted effect of over 55% in size
#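 Chicken DT40 Tdp1-/- cells stably complemented with human TDP1 were seeded at 400 cells/well with DMSO in place of 20 nM camptothecin. After compound pinning, cells grew at least 48 hr at 37 °C; viability read by CellTiter-Glo luminescence.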
# KB-3-1 tox: qHTS assay for MDR1-selective chemotherapeutics: Primary screen using the parental adenocarcinoma cell KB-3-1; actives 1.4% (n = 400,000); Potency, µM (highest dose often 46.1 µM), actives largely listed as cytotoxic; AID 1347075, 2019; KB-3-1 viability, CellTiter-Glo ATP luminescence, 72 h; further: nearly all actives have a fitted effect of over 60% in size
#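 KB-3-1 parental drug-naive adenocarcinoma cells in DMEM/10% FBS, incubated 72 h at 37 C with pin-transferred compounds across a concentration series. Viability by CellTiter-Glo luminescence; concentration-response curves fitted after normalization.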
# KB-V1 cytotox: qHTS assay for MDR1-selective chemotherapeutics: Primary screen using the drug-selected MDR subline cells KB-V1; KB-V1 MDR cells viability, CellTiter-Glo, 72 h; Potency, µM (top dose mostly 46.1 µM), most hits filed as cytotoxic; actives 3.4% (n = 400,000); AID 1347076, 2019; further: nearly all actives have a fitted effect of over 60% in size
#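 KB-V1, DMEM (no phenol red) + 10% FBS; cpd pin-transferred, titration series; 72 h, 37 degrees C; CellTiter-Glo, luminescence. Data normalized, curve-fit.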
# TDP1 cell CPT: qHTS for Inhibitors of human tyrosyl-DNA phosphodiesterase 1 (TDP1): qHTS in cells in presence of CPT. chicken DT40 Tdp1-/-;hTDP1 cells + 20 nM CPT, ATP luminescence, 48 h. Potency, µM (highest dose often 46.2 µM), for inactives: at the top dose activity change, negative = growth inhibition, usual class: inhibitors. actives 12% (n = 420,000). AID 686979, 2013; further: nearly all actives have a fitted effect of over 55% in size
#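 Cell growth measured by CellTiter-Glo luminescence after a minimum 48 h, 37 C compound exposure with 20 nM CPT in Tdp1-knockout DT40 cells stably expressing hTDP1, seeded 400/well; qHTS titration format.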
# HT1080 IDH1KD tx: qHTS for induction of synthetic lethality in tumor cells producing 2HG: qHTS for the HT-1080-IDH1KD cell line; HT-1080 IDH1 knockdown viability, ATP luminescence, 48 h; Potency, µM (top dose mostly 46.1 µM), without a hit: at the highest dose activity, negative = toxicity, hits mostly cytotoxic; actives 2% (n = 360,000);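 further: 0% = DMSO wells and -100% = cell-free medium wells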
#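 % activity derives from luminescence (CellTiter-Glo), normalised to DMSO and no-cell wells. HT-1080-IDH1KD cells, 750/well, had 48 h compound exposure at 37 °C.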
# HT1080-NT tox: qHTS for induction of synthetic lethality in tumor cells producing 2HG: qHTS for the HT-1080-NT fibrosarcoma cell line; HT-1080-NT fibrosarcoma viability, CellTiter-Glo ATP luminescence, 48 h; Potency, µM (series often up to 46.1 µM), for inactives: top-dose activity, negative = less viability, usual class: cytotoxic; actives 1.6% (n = 360,000); AID 686970, 2013;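 further: NT is the 2HG producing partner of a matched IDH1 knockdown line; 0% = DMSO-treated cells and -100% = media-only wells without cells; nearly all actives have a fitted effect of over 55% in size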
#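 HT-1080-NT; 750 cells/well; 5% FBS RPMI; 48 h compound, 37 degrees C; CellTiter-Glo luminescence; curve fitting and curve-class assignment.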
# * marks the source's active call; other numbers are inactive results; i = inactive; ? = inconclusive; . = no result shown; ! = not confirmed by another sample; [ ] = another dose, or the depositor's remark. The call rests on the fitted dose curve; in most records, active means well fitted curve in the direction sought with a large enough effect; inconclusive means small, poorly fitted or top-dose-only effect, or another doubt; inactive means no such curve, though single readings can be large; an effect the other way counts as inactive or inconclusive. Unless noted, on the % scale 0 is the no-effect control and ±100 the full control effect; potency means the concentration at half of the fitted maximal effect.
SMILES,TDP1 cell noCPT,KB-3-1 tox,KB-V1 cytotox,TDP1 cell CPT,HT1080 IDH1KD tx,HT1080-NT tox
CC[C@@]1(O)C(=O)OCc2c1cc1n(c2=O)Cc2cc3ccccc3nc2-1,0.0891µM*!,?,i,0.0794µM*,.,.
CN1C(=O)NC(=O)C(N=Nc2ccc(Cl)cc2)C1=O (stereo unspecified),?,i,i,-7.8%,3.1%,-2.7%
CCOC(=O)C1=C(N)Oc2cc(C)oc(=O)c2C12C(=O)N1c3c(cccc32)C(C)CC1(C)C (stereo unspecified),-1.1%,i,i,-10.6%,-3.7%,3.9%
COc1ccc(Br)cc1C1SCC(=O)Nc2c1c(C)nn2-c1ccccc1C (stereo unspecified),18.4µM*,?,i,?,.,.
CCN(CC)Cc1c[nH]c2ccccc12,16.4µM*,i,i,10.3µM*,-20.3%,-15.5%
C/C(=N\OC(=O)NC(C)C)c1sc(-c2ccc(Cl)cc2)nc1C,18.4µM*,i,i,?,-19.5%,-4.7%
CCOP(=O)(OCC)c1nc(-c2cccc3ccccc23)oc1N1CCCCC1,?,?,?,20.6µM*,?,?
N#Cc1nn(-c2c(Cl)cc(C(F)(F)F)cc2Cl)c(N)c1S(=O)C(F)(F)F (stereo unspecified),8.57µM*,.,.,9.62µM*,.,.
NC(N)=N/N=C/c1cn(-c2ccccc2)nc1-c1cccs1,10.3µM*,i,?,10.3µM*,-13.0%,-29.5%
NS(=O)(=O)c1ccc(N=Cc2c(O)n(-c3ccccc3)c(=O)[nH]c2=O)cc1,6.1%,i,i,3.5%,-15.2%,0.8%
COc1cccc(C2CCN(CC(=O)Nc3cc(Cl)ccc3OC)CC2O)c1 (stereo unspecified),-27.5%,i,i,-0.7%,-9.4%,-14.3%
COc1ccccc1-c1nc2c(c(SCc3cccc(Cl)c3)n1)Cc1c(CO)cnc(C)c1O2,18.4µM*,i,i,9.2µM*,.,.
CCOc1nc(NC(C)C)nc(N2CC3CC(C2)c2cccc(=O)n2C3)n1 (stereo unspecified),?,i,i,18.4µM*,-0.3%,-1.5%
O=C(Nc1ccc(Br)cc1C(=O)c1ccccc1Cl)c1ccc(Br)cc1,-6.7%,i,i,4.6%,.,.
Cc1ncc([N+](=O)[O-])n1CCOC(N)=O,-5.1%,i,i,3.7%,-0.9%,-1.3%
CC12CCC3C(CC=C4CC(O)CCC43C)C1CC(=CN1CCOCC1)C2=O (stereo unspecified),-12.7%,i,i,1.8%,-16.8%,-6.4%
COc1ccc(CNCCc2ccc3c(c2)OCO3)cc1Br,20.6µM*,i,i,?,-6.4%,-7.3%
Cn1cccc1CNCCc1ccccc1F,-21.3%,i,i,?,-7.7%,1.2%
CC1C(=O)OC2CCN3CC=C(COC(=O)[C@](C)(O)[C@]1(C)O)C23 (stereo partly specified),-28.1%,.,.,?,.,.
COc1ccc(NC(=O)C2Cc3c(-c4cccc(C(C)=O)c4)ccnc3O2)cc1OC (stereo unspecified),4.11µM*,5.17µM*,9.2µM*,3.26µM*,?,?
O=c1[nH]c(=S)[nH]c(O)c1N=Nc1ccc(S(=O)(=O)N2CCc3ccccc32)cc1,-23.9%,i,?,-5.0%,-17.4%,-21.1%
C1=NCCc2c1[nH]c1ccccc21,?,?,16.4µM*,-82.3%,16.4µM*,?
O=S1(=O)N(Cc2ccccc2Cl)CCCN1Cc1ccccc1Cl,?,i,i,16.4µM*,.,.
CC1=CC2OC3CC4OC(=O)C=CC=CC(=O)OCCC(C)C(O)C(=O)OCC2(CC1O)C4(C)C31CO1 (stereo unspecified),0.164µM*,0.146µM*,0.517µM*,0.146µM*,.,0.206µM*
Cc1[nH]c2ccc(OC(F)(F)F)cc2c1CCNCc1ccc(Cl)cc1,14.6µM*,?,?,25.9µM*,14.6µM*,?
SMILES,TDP1 cell noCPT,KB-3-1 tox,KB-V1 cytotox,TDP1 cell CPT,HT1080 IDH1KD tx,HT1080-NT tox
O=C1CN=C(c2ccccc2)c2c(sc3c2CCCC3)N1,?,i,?,?,23.1µM*,?
N#Cc1ccc(CN2CCCC3(CCN(C(=O)Oc4ccccc4)CC3)C2)cc1,-24.5%,.,.,-15.4%,.,.
O=CC1=C(N2CCOCC2)/C(=C\c2ccccc2)CC1,?,i,i,?,-15.4%,-15.0%
CC[n+]1c(-c2ccccc2)c2cc(N)ccc2c2ccc(N)cc21,0.146µM*,?,?,0.164µM*,16.4µM*,?
COC(C/C=C/C=C/CC/C=C\CC(C)/C=C\C(=C/C(=O)O)CC(=O)O)/C(C)=C\C=C(/C)C(=O)O (stereo unspecified),12.9%[4.12 µM],.,.,14.3%[4.12 µM],.,.
COc1cccc(N2CCN(Cc3cccc(Cl)c3)CC2)c1,-11.5%,i,i,-2.5%,1.2%,3.5%
COc1ccc(CN2C(=O)NC(=O)/C(=C/c3ccc([N+](=O)[O-])s3)C2=O)cc1,4.61µM*,i,i,10.3µM*,-3.7%,-20.3%
CCC1([N+](=O)[O-])COP(=O)(NCc2cccnc2)OC1 (stereo unspecified),9.0%,i,i,1.3%,20.4%,8.0%
CC[C@H](C)[C@H](NC(=O)[C@@H]1CCCN1C(=O)[C@H](CCC(=O)O)NC(=O)[C@@H](NC(=O)[C@H](Cc1ccccc1)NC(=O)[C@@H]1CCCN1C(=O)[C@@H](N)Cc1ccc(O)cc1)C(C)C)C(=O)O,4.7%[4.12 µM],.,.,-1.2%[4.12 µM],.,.
Cn1c(=O)oc2cc(S(=O)(=O)N3CCc4ccccc43)ccc21,-5.1%,?,?,?,?,-14.8%
c1cc2c(cc1[C@H]1OC[C@H]3[C@@H]1CO[C@H]3c1ccc3c(c1)OCO3)OCO2,?,i,i,?,-1.2%,-2.5%
COc1ccc(CN2CCN(Cc3ccccc3)CC2)c(OC)c1,-23.0%,i,23.1µM*,?,-22.6%,-14.7%
C[C@]12CC[C@H](O)CC1=CC[C@@H]1[C@@H]2CC[C@]2(C)C(=O)CC[C@@H]12,?,i,?,?,-2.2%,11.7%
O=c1[nH]/c(=C\c2ccc(N(CCCl)CCCl)cc2)c(=O)[nH]/c1=C\c1ccc(N(CCCl)CCCl)cc1,?,?,i,3.16µM*,.,.
N#Cc1ccc(NC(=O)CCNC(=O)c2ccco2)cc1Cl,-10.0%,i,i,7.8%,-1.6%,-9.3%
O=c1[nH]c(O)c(N=Nc2ccc([N+](=O)[O-])cc2)c(=O)[nH]1,-21.1%,i,i,?,-13.4%,-4.1%
CC(=O)OC1CC[C@]2(C#N)[C@H]3CC[C@]4(C)[C@H](C5C=CC(=O)O5)CCC4(O)C3CCC2(O)C1 (stereo partly specified),?,?,?,?,14.6µM*,25.9µM*
O=C(CI)c1ccc(Cl)cc1,-4.0%,i,i,-20.2%,.,.
Cc1ccccc1-n1nc(C)c2c1NC(=O)CSC2c1ccccc1C(F)(F)F (stereo unspecified),?,?,i,25.9µM*,.,.
